± gives the standard deviation of the averaged measurements. Whole data set: some 33,000 sequences, median “E-score (dimensionless, -0.5 to 0.5)” near -0.046, cut for the highest 2% near 0.36. The entries come from a sample that favours the highest values as a whole.
Test system: T1, SpTbr T-box DNA-binding domain (GST fusion)
T1 sequence: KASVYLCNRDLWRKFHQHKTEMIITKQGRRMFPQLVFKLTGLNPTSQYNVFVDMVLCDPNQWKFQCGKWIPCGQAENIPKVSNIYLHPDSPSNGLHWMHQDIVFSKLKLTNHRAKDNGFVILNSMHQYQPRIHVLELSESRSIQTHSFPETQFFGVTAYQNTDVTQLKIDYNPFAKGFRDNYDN
Assay: PBM E-score of 8-mer (E-score (dimensionless, -0.5 to 0.5)); Tbr is Tbrain of the sea star Patiria miniata (Pm) or the sea urchin Strongylocentrotus purpuratus (Sp); higher = stronger binding preference
Conditions: the construct has about 5 more residues each side
Procedure: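 Universal protein-binding microarray (Agilent AMADID 016060, 60-bp probes with a 35-bp variable region) incubated with 200 nM GST-fused Strongylocentrotus purpuratus Tbr T-box DNA-binding domain (residues 362-554) in PBS pH 7.5. Scored for every ungapped 8-mer (given with its reverse complement) as E-score (range -0.5 to 0.5; >0.45 counts as bound) and Z-score of median probe intensity. Two replicate arrays (datasets 1 and 2).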
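Note: protein at 200 nM in PBS on universal double-stranded arrays.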

Sequence	PBM E-score of 8-mer
AGGTGTCC	0.428 ± 0.0068
CTCAACAC	0.269 ± 0.022
TACCGGAA	-0.116 ± 0.02
GGTCACAC	0.46 ± 0.013
ATCGTTGC	-0.00439 ± 0.021
ATGTGCCG	0.175 ± 0.032
AGTTTGAC	0.143 ± 0.018
ACGTGTTC	0.1884 ± 0.00041
GAACCTTA	-0.0824 ± 0.12
GGCTCTCA	0.0783 ± 0.047
TACACCCA	0.105 ± 0.011
AGCACTGA	0.0628 ± 0.0091
CACACCAC	0.394 ± 0.015
AGGAAAAT	-0.182 ± 0.018
CGCGTGAG	0.313 ± 0.0063
TACGTTCA	-0.0963 ± 0.066
CTGTCAAA	0.249 ± 0.057
GGTTCACA	0.3973 ± 0.0018
AACACCAT	0.377 ± 0.021
CCAAGAGC	-0.28 ± 0.06
CACCTGGC	0.389 ± 0.021
AATGGCTA	-0.134 ± 0.02
ACACCCCA	0.376 ± 0.013
CCACCTTC	0.2634 ± 0.0018
ACGCTTAA	0.11 ± 0.0092

Sequence	PBM E-score of 8-mer
GGCACCCA	0.173 ± 0.021
ACGTGCGA	0.4353 ± 0.0022
CTCTCACC	0.38 ± 0.021
CATTCACA	0.427 ± 0.014
GGTCAGAC	-0.274 ± 0.051
CTCCGGCA	0.0686 ± 0.041
ATCAAATA	-0.182 ± 0.015
CGTGTCAG	0.25651 ± 0.00017
AGGAGTAT	-0.223 ± 0.0026
AATAGCCC	-0.194 ± 0.016
TGCTCACA	0.3801 ± 0.0011
GCAGAAGA	-0.218 ± 0.017
CCCTGTCG	-0.00439 ± 0.04
ATACCTAT	-0.0845 ± 0.068
CTCACCTA	0.385 ± 0.014
CGCAAGGA	-0.051 ± 0.018
ACAGCTTC	0.208 ± 0.017
ATCGCAAA	0.0887 ± 0.0029
TTATTGAA	-0.142 ± 0.024
ATGTGCGA	0.47362 ± 0.00026
CAAGCTTC	-0.215 ± 0.013
AAAGTGAA	-0.017 ± 0.029
CTGTCATA	0.122 ± 0.036
CCACGCGA	0.172 ± 0.028
GTGAGAAC	0.4469 ± 0.0042

Sequence	PBM E-score of 8-mer
ATGGGCAG	-0.0503 ± 0.058
ATCGCACC	0.47 ± 0.006
CGGTGTAG	0.17 ± 0.083
CATGGGCC	-0.352 ± 0.015
AACGAGCG	0.0213 ± 0.0072
GTCTCAGA	-0.0914 ± 0.014
AAAAGTGA	0.169 ± 0.069
CACAACAC	0.3898 ± 0.0017
CCGGTGAG	0.089 ± 0.024
GTGATAAA	0.305 ± 0.051
GCTGTGAC	0.161 ± 0.042
CTGTTAGA	0.11 ± 0.12
CGGCCCTC	-0.119 ± 0.093
CGCACCAA	0.2705 ± 0.0014
ATGACACC	0.4599 ± 0.0031
AATAGCAA	0.151 ± 0.019
CGGTGATA	0.111 ± 0.0075
ACACTCCG	0.367 ± 0.023
GATCCTCA	0.11 ± 0.055
CAGTCCAC	0.192 ± 0.026
GCTGTTAA	0.162 ± 0.0053
CCTGGGCG	0.118 ± 0.03
GATCGCTA	0.136 ± 0.022
CGGTGGGA	0.00775 ± 0.037
AACCTTTA	0.000765 ± 0.041

Sequence	PBM E-score of 8-mer
CGTGGGAC	0.0261 ± 0.0086
ACAGGTTA	0.257 ± 0.043
GCCGTGAA	0.354 ± 0.018
GAGTGTAA	0.235 ± 0.04
CCACACCA	0.314 ± 0.057
AGGTGACA	0.469 ± 0.015
CAGAGGAG	-0.063 ± 0.011
CACGCCTA	0.375 ± 0.016
AGGTGAGA	0.4826 ± 0.0046
GAATCTTA	-0.197 ± 0.05
AGGCGCAT	-0.182 ± 0.024
ACTCGCGC	0.298 ± 0.038
GACCAGTC	-0.333 ± 0.075
AATCTCAT	-0.0127 ± 0.017
AAACTACA	0.014 ± 0.14
ACAGAGAC	-0.0676 ± 0.02
ACACTCCT	0.193 ± 0.021
AGTTGTCG	0.293 ± 0.033
AAGGAGGG	-0.0491 ± 0.018
GAACTTAC	-0.0233 ± 0.034
AGCCTCAC	0.178 ± 0.015
ATAACCAC	-0.138 ± 0.015
AAATAGCG	0.169 ± 0.013
GTTTCAAA	-0.327 ± 0.079
GTGTGGGA	0.387 ± 0.038

Sequence	PBM E-score of 8-mer
AAGGTGAT	0.384 ± 0.023
AAAGATCT	-0.1 ± 0.035
ACTCTCAC	0.285 ± 0.036
CACCTCGG	0.402 ± 0.0072
AAGCAAGG	-0.0863 ± 0.017
ATGGGGGC	-0.283 ± 0.021
CCAGCACC	0.216 ± 0.04
GGGCGTCA	0.376 ± 0.017
AACCTGAC	0.121 ± 0.003
CAGATGAC	-0.0314 ± 0.026
CACCCCCC	0.184 ± 0.003
AGCGCGAG	0.306 ± 0.017
AAGTGCGC	0.194 ± 0.018
AGGCGTTA	0.434 ± 0.018
CGCTCGAC	-0.0351 ± 0.11
CTTGTGAA	0.353 ± 0.034
AAATCGTT	-0.0755 ± 0.038
GTGTTGGA	0.367 ± 0.0068
ATGCGGGA	-0.193 ± 0.03
CCGACAAC	0.159 ± 0.048
CTCCTCTC	0.0391 ± 0.091
CTGAAAGC	-0.193 ± 0.033
ACGTGTTG	0.367 ± 0.00092
CGACACGA	0.174 ± 0.041
CGCACCTC	0.453 ± 0.016

Sequence	PBM E-score of 8-mer
AAAGGTGG	0.0801 ± 0.026
ACGATCTC	0.0369 ± 0.034
ACATCCAG	0.11 ± 0.03
GGCGACAC	0.381 ± 0.0043
ACCTACTA	0.17 ± 0.057
CATTGTCG	0.038 ± 0.0095
ACCGTTCC	-0.000825 ± 0.11
GTGTCAGA	0.387 ± 0.023
TGGGCGAA	-0.169 ± 0.019
CGAGTTAA	0.193 ± 0.008
GGAGTCAA	-0.0304 ± 0.04
AAAGTTCA	-0.0472 ± 0.047
ACACGTCG	0.372 ± 0.0071
GACACACC	0.321 ± 0.016
AGGTGCGG	0.429 ± 0.025
GTCGAGCA	0.0707 ± 0.028
ACGAAGCC	-0.00822 ± 0.065
GGACACCC	0.185 ± 0.023
CACTTCAA	0.213 ± 0.013
GCGCTTAC	0.216 ± 0.054
ATGTGTGG	0.356 ± 0.007
CGTGAGGA	0.178 ± 0.011
CGCACCCG	0.267 ± 0.054
TTGTGAAA	0.361 ± 0.04
CTCGCAGA	0.0495 ± 0.024

Sequence	PBM E-score of 8-mer
CTCACGCC	0.397 ± 0.039
ATAGGTGC	0.412 ± 0.012
ACCGACAA	-0.0797 ± 0.034
CCTAACTC	-0.0227 ± 0.032
ACGCACCG	0.0314 ± 0.086
GCCCAAGC	-0.24 ± 0.0088
ACTAGGTG	0.403 ± 0.012
CACAACAG	0.198 ± 0.0064
CCTGCGAA	0.367 ± 0.0099
ATCCAATG	-0.108 ± 0.019
AAGCGGTG	-0.1161 ± 0.00078
ACAGAGGG	-0.118 ± 0.029
AACGCCTA	0.298 ± 0.038
TCTTGTCA	0.24 ± 0.014
CCTCGTAC	-0.22 ± 0.0077
CTTTGCAA	0.0361 ± 0.021
CACTCGGC	0.143 ± 0.021
ACCAGACT	-0.1941 ± 0.0019
GCATTCTA	-0.293 ± 0.06
CGGGTGTC	0.3608 ± 0.0021
CACTCACG	0.266 ± 0.052
CAAGTAGA	-0.0961 ± 0.025
